Unmarked numbers belong to inactive results. Records with an inconclusive call do not appear. Where a call stands in place of a potency, no number is given. Activity calls are given as the source filed them. Unless noted, the call rests on the fitted dose curve; in most records, active means well fitted inhibition curve with a large enough effect; inconclusive means small, poorly fitted or top-dose-only effect, or effect the other way; inactive means flat fitted curve, though single readings scatter.

Sequence of ATP-dependent 6-phosphofructokinase (Trypanosoma brucei brucei) (O15648 whole entry, looked up): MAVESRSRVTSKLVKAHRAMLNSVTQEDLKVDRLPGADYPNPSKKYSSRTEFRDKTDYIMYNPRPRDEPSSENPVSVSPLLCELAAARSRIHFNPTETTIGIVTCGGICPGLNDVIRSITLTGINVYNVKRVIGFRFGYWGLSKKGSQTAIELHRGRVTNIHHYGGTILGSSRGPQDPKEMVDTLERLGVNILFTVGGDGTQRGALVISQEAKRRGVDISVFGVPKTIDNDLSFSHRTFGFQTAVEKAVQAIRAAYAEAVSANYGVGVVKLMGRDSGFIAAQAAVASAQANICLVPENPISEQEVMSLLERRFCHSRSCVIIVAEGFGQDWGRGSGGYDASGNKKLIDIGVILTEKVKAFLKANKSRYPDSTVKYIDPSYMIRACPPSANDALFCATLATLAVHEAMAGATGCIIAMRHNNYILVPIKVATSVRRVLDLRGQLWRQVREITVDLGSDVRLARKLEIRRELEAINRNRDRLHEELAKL

One test concerns the target ATP-dependent 6-phosphofructokinase (Trypanosoma brucei brucei) (UniProt O15648). Put plainly: qHTS Assay to Find Inhibitors of T. brucei phosphofructokinase: hit validation (AID 492961). Further: potency means the concentration at half of the fitted maximal effect. As to conditions: T. brucei PFK, ADP-Glo luminescence; series mostly up to 51.4 µM. An outline of the steps: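 Measures ADP output of PFK (1.25 nM) at 0.1 mM ATP, 0.5 mM F6P, pH 8.0 TEA buffer with 5 mM MgCl2. No-enzyme wells define full inhibition; uninhibited enzyme wells define zero.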
In general terms: In qHTS, concentration-response curves come from the screen itself.
As to `CCNC(C)Cc1cccc(C(F)(F)F)c1` (configuration not stated), the Potency entry is “inactive”. The same measure, in the same setting: for `O=C1CCO1` the value was “inactive”; for `C=CCC1(C(C)CCC)C(=O)N=C(S)NC1=O` (configuration not stated), “inactive”. On the same count and under the same terms, for `C=CCN1CC[C@]23c4c5ccc(O)c4O[C@H]2[C@@H](O)C=C[C@H]3[C@H]1C5` the value was “inactive”. On the same count and under the same terms, in the case of `[Cl-].[Cl-].[Hg+2]` it was 8.91 µM (active). `CNC(=O)OCC[N+](C)(C)C`: the Potency entry is “inactive”. Consider `O=CC=O`, for which the Potency entry was “inactive”.

As to `O=C1CN(O)C(c2ccccc2)=c2cc(Cl)ccc2=N1`, the Potency entry was “inactive”. On the same count and under the same terms, in the case of `CCC1(c2ccccc2)C(=O)NC(=O)N(C(=O)c2ccccc2)C1=O` (configuration not stated) it was “inactive”. On the same count and under the same terms, for `COc1ccc2c3c1O[C@H]1C(=O)CC[C@H]4[C@@H](C2)N(C)CC[C@]314` the value was “inactive”. On the same count and under the same terms, in the case of `CC(C)CCON=O` it was “inactive”.

With `O=Cc1ccco1`, the Potency result is “inactive”. The same measure, in the same setting: in the case of `CCC1C(C)=NN=C(c2ccc(OC)c(OC)c2)c2cc(OC)c(OC)cc21` (configuration not stated) it was “inactive”; in that of `O=P(O)(O)C(Cl)(Cl)P(=O)(O)O`, “inactive”; in that of `CC(=O)O[C@H]1CC[C@H]2[C@@H]3CCC4=CC(=O)CCC4=C3C=C[C@]12C`, “inactive”.

Take `O=C(OCCN1CCCCC1)C(O)(c1ccccc1)c1ccccc1`: the Potency entry was “inactive”. Still for that read-out and setting: for `CCC1(CC)C(=O)NC(=O)N(C)C1=O` the value was “inactive”; for `CCCC(C)(COC(N)=O)COC(=O)NC1CC1` (configuration not stated), “inactive”. Take `N#CC1(N2CCCCC2)CCCCC1`: the Potency result is “inactive”. The same measure, in the same setting: in the case of `N#CC(C#N)=Cc1cc(O)c(O)c(O)c1` it was “inactive”. Still for that read-out and setting: for `C[C@H]1CCC[C@H](O)CCCCCc2cc(O)cc(O)c2C(=O)O1` the value was “inactive”.

`CCCCNCC(O)c1ccc(O)cc1` (configuration not stated): the Potency result was “inactive”.

For the compound `C[C@H]1CC[C@@H]2[C@@H](C)[C@H]3[C@H](C[C@H]4[C@@H]5CC=C6CC(O[C@@H]7O[C@H](CO)[C@H](O)[C@H](O[C@@H]8O[C@H](CO)[C@@H](O)[C@H](O)[C@H]8O)[C@H]7O[C@H]7O[C@@H](C)[C@H](O)[C@@H](O)[C@H]7O)CC[C@]6(C)[C@H]5CC[C@]34C)N2C1` (some centres not stated), the Potency entry is “inactive”. The same measure, in the same setting: in the case of `O=C(CS(=O)C(c1ccccc1)c1ccccc1)NO` (configuration not stated) it was “inactive”; in that of `CNC(C)C(O)c1ccc(O)cc1` (configuration not stated), “inactive”; in that of `COCC(C)N(C(=O)CCl)c1c(C)csc1C` (configuration not stated), “inactive”. Regarding `O=C1CN=C(c2ccccc2)c2cc(Cl)ccc2N1CC1CC1`, the Potency result was “inactive”. On the same count and under the same terms, in the case of `c1ccc(C2(N3CCCC3)CCCCC2)cc1` it was “inactive”. The same measure, in the same setting: for `O=C(NCNC(=O)NC1C(=O)NC(=O)N1CO)NC1C(=O)NC(=O)N1CO` (configuration not stated) the value was “inactive”. Regarding `CCCCCCCCCC(=O)O[C@H]1CC[C@H]2[C@@H]3CCC4=CC(=O)CC[C@]4(C)[C@H]3CC[C@]12C`, the Potency entry was “inactive”. On to `CC1CCC(C(C)C)C(OC(=O)c2ccccc2N)C1` (configuration not stated), for which the Potency result is “inactive”. The same measure, in the same setting: in the case of `O=c1[nH]c(=O)n(Cl)c(=O)n1Cl` it was “inactive”.

In the next test the target is Thyrotropin-releasing hormone receptor (Homo sapiens) (UniProt P34981). Description: qHTS for Small Molecule Agonists and Allosteric Enhancers of Human TRH Receptor: Validation Screen for Agonists (AID 493127;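 active means calcium activation more than 3 SD above the typical response in the agonist read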;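 further: intracellular calcium rise by fluo-8 fluorescence before TRH EC20 addition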). As to conditions: TRH receptor agonist cell assay; at 2 µM; hits give high values. An outline of the steps: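 Compound-evoked intracellular calcium release in fluo-8-loaded TRHR cells, read kinetically on FDSS (Ex 480/Em 530, 1 s/cycle) after 23 nL pintool transfer. Agonist phase preceded 10 nM TRH EC20 addition.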
Sequence of Thyrotropin-releasing hormone receptor (Homo sapiens) (P34981 whole entry, looked up): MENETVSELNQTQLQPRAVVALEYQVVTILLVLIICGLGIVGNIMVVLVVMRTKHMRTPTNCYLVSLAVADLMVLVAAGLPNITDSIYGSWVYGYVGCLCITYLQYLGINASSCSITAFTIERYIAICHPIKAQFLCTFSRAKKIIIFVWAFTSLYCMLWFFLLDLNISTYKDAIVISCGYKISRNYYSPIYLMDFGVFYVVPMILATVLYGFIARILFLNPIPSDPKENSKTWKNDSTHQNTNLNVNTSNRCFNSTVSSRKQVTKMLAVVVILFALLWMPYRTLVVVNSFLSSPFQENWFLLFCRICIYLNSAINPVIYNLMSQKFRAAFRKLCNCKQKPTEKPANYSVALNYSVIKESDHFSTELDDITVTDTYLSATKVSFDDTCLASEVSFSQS
For the compound `CC(C)CC(NP(=O)(O)O[C@@H]1O[C@@H](C)[C@H](O)[C@@H](O)[C@H]1O)C(=O)NC(Cc1c[nH]c2ccccc12)C(=O)O` (some centres not stated), the activation was 1.38%. On the same count and under the same terms, in the case of `CNC(=O)OCC[N+](C)(C)C` it was -0.438%; in that of `CC1OC1P(=O)(O)O` (configuration not stated), -2.75%; in that of `C[N+]1(C)CCC(OC(=O)C(c2ccccc2)c2ccccc2)CC1`, 0.125%.

Regarding `O=P(O)(O)C(Cl)(Cl)P(=O)(O)O`, the activation is -0.25%.

`CCCN1CCCC2Cc3[nH]ncc3CC21` (configuration not stated): the activation was -0.5%. On the same count and under the same terms, for `N#CC(C#N)=Cc1cc(O)c(O)c(O)c1` the value was 0.188%; for `CN1C2CCC1CC(OC(c1ccccc1)c1ccc(Cl)cc1)C2` (configuration not stated), 8.88%. On the same count and under the same terms, in the case of `CCN(CC)c1ncnc2c1ncn2[C@@H]1O[C@H](COP(=O)(O)OP(=O)(O)C(Br)(Br)P(=O)(O)O)[C@@H](O)[C@H]1O` it was 0.312%; in that of `COc1ccc2c(c1OC)C(=O)OC2C1c2cc3c(cc2CCN1C)OCO3` (configuration not stated), -4.69%.

For the origin of these results see PubChem BioAssay (NCATS).
